Gli-Sufu block: antagonists of Gli-Sufu signaling; hit rate 0.74% among 340,000; inhibition, % at 5 µM; Sufu-KO-LIGHT fibroblasts, Gli luciferase reporter luminescence;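 active means inhibition above about 55%, limit read from the data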;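 further: 0% = DMSO-treated cells and 100% = wells with medium but no cells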
697 NFkB inh: lowers PMA/ionomycin-induced NF-kB signal in 697 B cells | 697 B-cell NF-kB luciferase reporter, 16 h | inhibition, % at 4 µM | hit rate 0.33% among 330,000; in the data active means inhibition above about 35%
Mdm2-MdmX inh: inhibitors of human Mdm2/MdmX interaction | AID 485346 | hit rate 3% among 330,000 | inhibition, % at 8 µM | SaOS-2 split-luciferase Mdm2/MdmX complementation, luminescence;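 active means inhibition of at least 50% at 8 µM in the primary screen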
aSyn UTR inh: MLPCN primary screen, SNCA 5' untranslated region; hit rate 0.82% among 300,000; inhibition, % (tested at 7.5 µM); alpha-synuclein 5'UTR reporter, inhibitor activity; in the data active means inhibition above about 60%; inconclusive means no clear call, values can overlap the other calls;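 further: H4 neuroglioblastoma cells stably carrying SNCA 5'UTR luciferase fusion; 0% = DMSO wells and 100% = positive control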
CSC inhib: cancer stem cell inhibition. AID 2717. hit rate 1.1% among 300,000. cancer stem cell-like cells viability, luminescence. inhibition, % at 7.5 µM; in the data active means inhibition above about 75%; inconclusive means no clear call, values can overlap the other calls; tested in HMLE shEcad cells
Jurkat NFkB inh: lowers PMA/ionomycin-induced NF-kB signal in Jurkat cells | PMA/ionomycin-induced NF-kB luciferase reporter, luminescence | inhibition, % at 4 µM | hit rate 0.53% among 330,000 | AID 435003; in the data active means inhibition above about 50%
Mdm2-MdmX conf: human Mdm2/MdmX binding inhibition, confirmed. shares compounds with Mdm2-MdmX inh. luminescent assay. inhibition, % at 8 µM. hit rate 55% among 10,000; in the data active means inhibition above about 40%
Full FLuc ctr: counter-screen for Mdm2/MdmX inhibitors: full-length luciferase; inhibition, % at 8 µM; SaOS-2 full-length luciferase counterscreen, luminescence; hit rate 77% among 6,200; shares compounds with Mdm2-MdmX inh;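 active means mean inhibition at 8 µM reaching about 37%, which flags the compound as non-specific, limit read from the data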;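 further: p53-null SaOS-2 cells with luciferase driven by a doxycycline-inducible promoter; compound on cells about two nights before reading with doxycycline added after day one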
* marks the source's active call; other numbers are inactive results; ? = inconclusive; . = no result given. An excerpt weighted towards active compounds, which were near 4.5% of everything screened.

SMILES | Gli-Sufu block | 697 NFkB inh | Mdm2-MdmX inh | aSyn UTR inh | CSC inhib | Jurkat NFkB inh | Mdm2-MdmX conf | Full FLuc ctr
O=C(NCc1ccccc1)c1nc(S(=O)(=O)Cc2ccccc2)ncc1Cl | 10.9 | -50.6 | 73.5* | 50.6 | 51.9 | -5.8 | 66.7* | 3.9
CCOc1ccc(S(=O)(=O)N2CCC(C(=O)NC3CCCCC3)CC2)cc1 | -2.4 | 20.6 | 14.2 | 10.8 | -8.0 | 20.4 | . | .
O=C(CCCNC(=O)/C(=C/c1ccc(F)cc1)NC(=O)c1ccccc1)OCc1ccccc1 | 0.8 | -4.8 | 23.6 | -27.4 | -5.8 | 10.5 | . | .
O=C(CC1(CC(=O)N2CCOCC2)CCCC1)Nc1ccccc1 | 7.6 | -6.0 | 10.6 | . | . | -8.1 | . | .
CCCCCCSc1ccc([C@@H]2[C@@H]3C(=O)N(CC)C(=O)[C@@H]3[C@]3(C(=O)OC)CCCCN23)cc1 | 0.4 | -0.5 | 51.5* | . | 68.2 | -2.5 | 5.7 | .
O=C1N/C(=N\N=C\c2cccs2)SC1Cc1cccc(Cl)c1Cl (centres undefined) | -2.5 | -64.0 | 82.8* | 7.7 | 50.1 | 39.2 | 61.7* | 58.1*
Cn1nnnc1Sc1ncnc2scc(-c3cc4ccccc4o3)c12 | 15.2 | 19.5 | 100.3* | . | 115.3* | 32.4 | 99.4* | 51.2*
Cc1ccc(Nc2nc(NCCO)c3ccccc3n2)cc1C | 12.0 | -32.1 | 54.9* | -76.0 | . | -7.5 | 25.1 | .
COc1ccc(C2c3c(ncn(CCCN4CCOCC4)c3=N)Oc3ccc4ccccc4c32)cc1OC (centres undefined) | 5.3 | 3.8 | 86.2* | -26.1 | -7.4 | 0.6 | 51.2* | 67.3*
Cc1ccc(NC(=O)c2cc3c(CO)cnc(C)c3oc2=Nc2cccc(C(N)=O)c2)cc1 | 0.1 | 9.6 | 77.6* | -5.0 | 4.0 | 11.7 | 63.9* | 48.3*
C=C1CCC[C@]2(C)C[C@H]3OC(=O)C(CNC(C)(CO)CO)[C@H]3CC12 (some centres undefined) | 8.1 | 17.0 | 63.1* | -32.3 | 9.6 | 23.3 | 30.9 | 54.9*
O=C(/C=C/c1ccc(Cl)cc1)NC(=S)Nc1ccc(N2CCOCC2)c(Cl)c1 | -5.9 | -16.4 | 86.4* | -12.3 | 44.7 | -5.6 | 44.5* | 91.5*
O=C(COc1ccccc1)Nc1ccccc1N1CCCCC1 | -0.6 | -52.1 | -6.8 | 45.6 | 1.8 | -14.2 | . | .
Cc1ccc(-c2nc(CS(=O)CC(=O)NC3CCC(C)CC3)c(C)o2)cc1 (centres undefined) | -11.1 | 8.8 | 14.9 | 9.2 | -16.1 | 8.1 | . | .
Cc1nc(SCc2nc3c([N+](=O)[O-])cccc3[nH]2)c2oc3ccccc3c2n1 | 20.6 | -14.7 | 58.4* | . | . | -10.7 | 14.5 | .
CCOC(=O)C1=C(C)N=C2c3ccccc3C(=O)C2C1c1ccc(Cl)cc1 (centres undefined) | 10.3 | -8.8 | 50.9* | 37.4 | 25.0 | -12.0 | 23.9 | .
COc1ccc(Nc2nc(-c3ccc(OC)cc3)cs2)cc1 | -76.6 | -123.6 | -48.5 | -105.9 | -1.3 | -64.8 | . | .
O=C(NC1CC1)C1CCN(C2CCN(C(=O)/C=C/c3cccc(F)c3F)CC2)CC1 | -2.1 | 28.2 | 3.2 | 15.2 | 5.1 | -4.9 | . | .
CC(C)n1cnc2c(N(C)c3cccc(Cl)c3)nc(N(CCO)CCO)nc21 | 5.6 | -7.5 | 18.9 | 11.9 | 6.7 | 3.7 | . | .
CC(C)(C)n1nnnc1C(c1ccc(C(F)(F)F)cc1)N(Cc1ccccc1)Cc1ccco1 (centres undefined) | 6.8 | 13.1 | 76.7* | 12.7 | -12.6 | 46.6 | -3.6 | .
Cc1ccc(NC(=O)C(=O)NCc2ccncc2)cc1 | -8.0 | 3.4 | -18.5 | -23.1 | -6.5 | 8.8 | . | .
Cc1ccc(-c2nnc3n2N=C(c2ccccc2)CS3)cc1 | 0.2 | 12.7 | -1.2 | 28.3 | -0.6 | 6.8 | . | .
N=c1ccn(Cc2ccc(Cl)cc2Cl)cc1 | 27.9 | 34.8 | 17.2 | 26.1 | 2.0 | 46.9 | . | .
COc1ccc(C2c3ccc4ccccc4c3Oc3ncn(CCN4CCOCC4)c(=N)c32)cc1 (centres undefined) | -2.6 | -7.2 | 74.6* | -12.6 | 10.5 | -11.6 | 54.9* | 52.7*
OCCNc1c2ccccc2nc2ccccc12 | -16.2 | 19.7 | 61.1* | -167.1 | 12.1 | 35.0 | 56.5* | 36.6*
SMILES | Gli-Sufu block | 697 NFkB inh | Mdm2-MdmX inh | aSyn UTR inh | CSC inhib | Jurkat NFkB inh | Mdm2-MdmX conf | Full FLuc ctr
Cc1cccc(/C=C(\c2nc3ccccc3[nH]2)S(=O)(=O)c2ccccc2)c1 | -18.5 | . | . | -118.5 | . | . | . | .
CC(C)(C)c1nnc(N/N=C/c2ccc(Br)cc2)n(N)c1=O | -23.6 | -12.1 | -10.8 | -59.6 | 12.2 | -21.9 | . | .
O=[N+]([O-])c1ccc(N2CCN(c3ccccc3)CC2)nc1 | -11.3 | 1.8 | 9.5 | -75.7 | 12.4 | 19.5 | . | .
O=c1oc2ccccc2cc1-c1csc(Nc2nc3c(F)cccc3s2)n1 | -8.8 | -86.8 | 70.3* | 41.4 | 47.7 | -26.3 | 70.0* | 107.0*
O=C(c1ccc(S(=O)(=O)c2ccccc2Cl)c([N+](=O)[O-])c1)N1CCN(Cc2ccccc2)CC1 | 17.7 | 10.0 | 83.9* | -45.2 | 12.5 | 33.5 | 75.0* | 29.6
O=C(CN1c2ccccc2Sc2ccccc21)N/N=C/c1ccc(Cl)cc1Cl | 15.7 | 3.7 | 42.0 | 6.5 | 24.9 | 2.6 | . | .
C=CCNC(=O)c1ccc(Cn2c(=S)[nH]c3cc4c(cc3c2=O)OCO4)cc1 | -2.5 | -7.9 | 60.0* | -7.5 | 2.0 | 0.4 | 10.8 | .
COCc1c(C(=O)NCCc2ccc(OC(F)F)cc2)oc2ccccc12 | -0.9 | -0.4 | -8.9 | . | 3.8 | 4.9 | . | .
Cc1ccc(S(=O)(=O)N2CCCCC2)cc1C(=O)N(C)CC(=O)Nc1ccc(Cl)c(C(F)(F)F)c1 | 25.1 | -25.2 | 54.8* | -5.1 | 41.8 | 14.1 | 68.1* | 49.5*
COc1ccc(CNc2oc(COc3ccc(Cl)cc3)nc2C#N)cc1 | -10.3 | -6.5 | 34.0 | 9.6 | . | 0.7 | . | .
CCc1nn(CC(=O)NC(C)CCc2ccccc2)c(=O)c2cc3cc(F)ccc3n12 (centres undefined) | 6.7 | -5.5 | 55.0* | -8.9 | 15.3 | -6.0 | 10.6 | .
CCN(C(=O)COC(=O)c1ccc[nH]c1=O)c1cccc2ccccc12 | 0.6 | 0.1 | 17.7 | . | -20.3 | 2.9 | . | .
C[C@H](NS(=O)(=O)OCC(Cl)(Cl)Cl)C1CC1c1ccccc1 (some centres undefined) | -7.6 | 6.0 | -15.0 | 19.9 | 39.5 | 5.2 | . | .

Source: PubChem BioAssay (several laboratories)
